In all, about 360,000 compounds went through this assay and about 2,000 (0.56%) were called active. This excerpt belongs to a sample that is enriched for actives. Unmarked numbers belong to inactive results.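 The calls were made as follows: active = activation above the average of all compounds screened plus 3 SD, cutoff fixed separately per campaign (cut at about 7.5% in these data); inactive = the rest.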

The assay is described as follows: FXN promoter activators, primary screen, cell-based, luciferase luminescence, HEK293 lucGAA850 (AID 540364).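 Also: 0% = DMSO wells and 100% = 10 µM SAHA wells.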 The conditions noted are these: HEK293 lucGAA850 FXN promoter luciferase reporter, 24 h; at 6 µM; active compounds read high. For orientation: In a reporter assay the amount or activity of a reporter protein is the signal.
Regarding `CC(C)(C)c1ccc(OC(=O)N2CCCCC2)cc1`, the activation is 8.59% (active).
On to `COc1ccc(-n2c(-c3ccccc3)nc3ccccc3c2=O)cc1`, for which the activation is 0.96%.
Take `O=C(c1cc2nc(-c3ccccc3)cc(-c3ccccc3)n2n1)N1CCC2(CC1)OCCO2`: the activation was -0.55%.
As to `CC(=C1C(=O)c2ccccc2C1=O)N1CCN(CCN=Cc2c(O)n(C)c(=O)n(C)c2=O)CC1`, the activation is 1.17%.
As to `O=C1C2(Cl)C3(Cl)C4(Cl)C(Cl)(Cl)C5(Cl)C3(Cl)C1(Cl)C5(Cl)C24Cl` (stereo not given), the activation is 9.58% (active).
With `CCN(CC)P(=O)(Oc1cccc(C)c1)N(CC)CC`, the activation was -1.37%.
For `NCC(O)c1ccc(O)cc1` (stereo not given), the activation is 2.36%.
The same measure for `O=C(Nc1cccc(OC(=O)N2CCCCC2)c1)N1CCOCC1`: -1.14%.
Under `CN1CCN(C(=O)COc2ccc(C(C)(C)C)cc2Br)CC1` stands -0.38%; under `COc1ccc(Br)cc1CNCCc1cccc(Cl)c1`, -0.31%.

The record behind these values is PubChem BioAssay AID540364 (The Scripps Research Institute Molecular Screening Center, 2011).
